Screens from PubChem BioAssay.
TGFb inhibitor: inhibitors of TGF-b signaling | HepG2 CAGA-GFP TGF-b/SMAD3 reporter, GFP fluorescence, 18 h; TGF-beta stimulated, 500 pg/mL final | Potency, µM (series often up to 46.1 µM), most hits filed as inhibitors | hit rate 1.2% among 410,000; further: nearly all actives have a fitted effect of over 65% in size
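Inhibition was scored as loss of TGF-beta-induced (500 pg/mL final, 18 hours, 37 degrees C) GFP in HEPG2 cells carrying a CAGA-GFP reporter, in DMEM with 1% FBS. Well GFP was summed per cell; Activity was normalised to unstimulated and stimulated DMSO wells, then concentration-response fitting.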
ATXN2 expr inh: reduces ATXN2 reporter expression in HEK-293 cells; AID 1745845; HEK-293 ATXN2-luciferase reporter, luminescence, 24 h; hit rate 0.72% among 360,000; Potency, µM (series often up to 57 µM), actives largely listed as inhibitors; further: nearly all actives have a fitted effect of over 55% in size
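qHTS (up to 57 uM final) was run with 24 h compound exposure of reporter cells at 37 °C. Each well was multiplexed: SteadyGlo luminescence measured ATXN2-luciferase expression after a fluorogenic Gly-Phe-AFC viability readout (25 uM final).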
HepG2 tox: HepG2 cytotoxicity, counter-screen for TGF-b inhibitors | Potency, µM (titrated, usually from 46.1 µM), hits mostly cytotoxic | hit rate 0.76% among 410,000 | HepG2 CAGA-GFP viability, ATP luminescence, 18 h
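HepG2 CAGA-GFP cells (1000/well, DMEM with 1% FBS) received compound, then TGF-beta at 500 pg/mL final, and were incubated 18 hours at 37 degrees C. Viability was read by CellTiter-Glo luminescence. Media-only wells were set as complete cell-killing and DMSO as no toxicity.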
IL-1B inflam inh: inhibitors of inflammasome signaling (IL-1 beta secretion). THP-1 LPS/ATP IL-1B secretion, AlphaLISA, 16 h; hits give low values. activity change, % at 57.5 µM. hit rate 4.7% among 360,000; in the data active means activity change below about -50%; inconclusive means mostly about -30% to -49%
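THP-1 cells pretreated 1 hr with compounds (up to 57.5 uM final), then stimulated with LPS (250 ng/mL final) plus ATP (1.25 mM final); secreted IL-1B measured by AlphaLISA after 16 hr, decreased signal indicating inhibition.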
ATXN viability: reduces viability in counter-screen for ATXN expression inhibitors. S2 cells (HEK-293 line with an ATXN2-luciferase reporter) viability, CellTiter-Fluor protease fluorescence, 24 h. Potency, µM (doses to about 56.7 µM), usual class: cytotoxic. hit rate 0.49% among 400,000. AID 651635; further: nearly all actives have a fitted effect of over 40% in size
Large screens that a line does not name were inactive. This is a sample that favours compounds with a hit; in the whole collection about 5.7% have one here. Unless noted, the call rests on the fitted dose curve; in most records, active means well fitted curve in the direction sought with a large enough effect; inconclusive means small, poorly fitted or top-dose-only effect, or another doubt; inactive means no such curve, though single readings can be large; an effect the other way counts as inactive or inconclusive.

CCN(CC)C(=O)c1cc2cc(Br)ccc2oc1=O	HepG2 tox 7.1µM, ATXN viability inconclusive
COc1cccc(N2C(=O)CSC23C(=O)N(CC(=O)Nc2cc(C)ccc2C)c2ccccc23)c1 (centres undefined)	ATXN viability inconclusive (no result: IL-1B inflam inh)
COc1cc(OC)c(OC)cc1/C=C/C(=O)c1ccc(NS(=O)(=O)c2ccc(C)cc2)cc1	TGFb inhibitor inconclusive, IL-1B inflam inh -60
COc1ccccc1N1CCN(C(=O)Cn2c(=O)n3nc(-c4cccc(C)c4)nc3c3ccccc32)CC1	none (no result: IL-1B inflam inh)
COc1cc(C=O)ccc1Oc1ccc(S(=O)(=O)N2CCOCC2)cc1[N+](=O)[O-]	IL-1B inflam inh -57.2
O=C(CC1(O)C(=O)Nc2ccccc21)c1ccc2c(c1)OCO2 (centres undefined)	none
CCc1nc2ccc(C(=O)Nc3ccc(C(N)=O)cc3)cn2c1N(C)CCC(C)C	TGFb inhibitor inconclusive, ATXN viability inconclusive
N#CC12COC3(CCCCC3C1(C#N)C#N)OC2=N (centres undefined)	none (no result: ATXN viability)
C=CC(=O)Nc1cccc(Nc2nc(NC3CCC(N(C)C)CC3)nc3c2ncn3C(C)C)c1 (centres undefined)	ATXN2 expr inh 0.031µM (no result: TGFb inhibitor, HepG2 tox, IL-1B inflam inh, ATXN viability)
O=C(NCCc1ccccc1)c1ccc(-c2ccccc2C(F)(F)F)o1	TGFb inhibitor inconclusive, IL-1B inflam inh -58.6
CNC(=O)c1c(NC(=O)C2=COCCO2)sc(C)c1C	none
CC(O)(c1ccc(F)c(F)c1)c1nc(-c2cccc(F)c2)cs1 (centres undefined)	TGFb inhibitor inconclusive
c1ccc(COc2ccccc2CNC23CC4CC(CC(C4)C2)C3)cc1	TGFb inhibitor inconclusive, ATXN2 expr inh 15.8µM, HepG2 tox 10µM, IL-1B inflam inh -95.3 (no result: ATXN viability)
O=C(Cc1ccc(Br)cc1)NCCc1ccc(Cl)cc1Cl	IL-1B inflam inh -59.8
CC(=O)/C(=N/Nc1ccccc1)Sc1nnc(CCc2ccccc2)n1-c1ccccc1	IL-1B inflam inh -76.1
CCOc1ccc(/C=C/c2cc[n+](C)c3ccccc23)cc1OCC	none (no result: ATXN2 expr inh, IL-1B inflam inh, ATXN viability)
CN(Cc1c(C(=O)N(C)Cc2ccccc2)nc2ccccn12)CC1Cc2ccccc2O1 (centres undefined)	ATXN2 expr inh inconclusive
COc1cc(/C=C/c2nc(C#N)c(NC3CCCCC3)o2)cc(OC)c1OC	TGFb inhibitor inconclusive (no result: ATXN2 expr inh, IL-1B inflam inh, ATXN viability)
CCN(CC)c1ccc(NC2=C(Cl)C(=O)c3ccccc3C2=O)cc1	TGFb inhibitor inconclusive, ATXN2 expr inh 20µM, IL-1B inflam inh -107.8, ATXN viability 10µM
O=C(Nc1ccc(Oc2cccnc2)cc1)c1ccc([N+](=O)[O-])cc1	IL-1B inflam inh inconclusive
CCOC(=O)c1nnc2c(-c3ccc(Cl)cc3)c(C)nn2c1N	TGFb inhibitor inconclusive (no result: IL-1B inflam inh)
Cc1ccc(C2=NOC(=O)/C2=C\C=C\c2ccccc2)cc1	TGFb inhibitor inconclusive, ATXN2 expr inh inconclusive, IL-1B inflam inh -96, ATXN viability inconclusive
CN(C)CCN(C(=O)c1ccc2ccccc2c1)c1nc2ccc(Br)cc2s1	none (no result: ATXN2 expr inh)
Cc1ccc(C(C)C)c(OCCNC(=O)c2ccccc2O)c1	TGFb inhibitor inconclusive, IL-1B inflam inh -80.6
Cc1cc2c(n1-c1ccc(C(=O)NCCc3ccc(Cl)cc3)cc1)CCC(C)C2 (centres undefined)	ATXN2 expr inh inconclusive, ATXN viability inconclusive (no result: IL-1B inflam inh)
O=C(NCC(c1cccnc1)N1CCN(Cc2ccccc2)CC1)C(=O)Nc1cccc(F)c1 (centres undefined)	none (no result: IL-1B inflam inh)
O=C(COC(=O)c1nc(Cl)c(Cl)c(Cl)c1Cl)NCc1ccccc1	TGFb inhibitor inconclusive, ATXN2 expr inh inconclusive, IL-1B inflam inh -88.8
CCc1cccc(NC(=S)N2CCC(c3ccccc3)C2)c1 (centres undefined)	HepG2 tox 16µM
O=C(Nc1ccc(Oc2cccnc2)cc1)c1cccc([N+](=O)[O-])c1	IL-1B inflam inh -56, ATXN viability inconclusive
Cc1c(NC(=O)CSc2nnc3c4ccccc4n(CCc4ccccc4)c3n2)c(=O)n(-c2ccccc2)n1C	IL-1B inflam inh -62
COc1cccc2nccc(/C=C/c3ccc(N(C)C)cc3)c12	none (no result: ATXN2 expr inh, IL-1B inflam inh, ATXN viability)
COc1cc(/C=N/NC(=O)c2cc(-c3ccc4c(c3)OCO4)n[nH]2)ccc1O	IL-1B inflam inh -154 (no result: ATXN2 expr inh)
CCOC(=O)C1=C(CC)Nc2ccccc2N=C1NC(=O)c1cc(C)on1	none
COc1ccc(OC)c(/C=C/C(=O)c2ccc(Cl)cc2)c1	TGFb inhibitor inconclusive, IL-1B inflam inh -89
CC1CCCC(NC(=O)C2N(CCCN3CCCC3)C(=O)C3C(C(=O)Nc4ccc(Cl)cc4)C4C=CC32O4)C1C (centres undefined)	IL-1B inflam inh -65
C=CCN1c2ccccc2[C@]23C[C@@H](C(=O)OC)N(C(=O)c4cc(C)oc4C)C2=NC(C(=O)OC)=C(C(=O)OC)[C@H]13	IL-1B inflam inh -65, ATXN viability inconclusive
O=C1C=CC(=O)C(CNc2ccc(C(=O)OCc3ccccc3)cc2)=C1	IL-1B inflam inh -100.2 (no result: ATXN viability)
CCN(CC)C(=O)[C@H]1C[C@H](CC(=O)NCc2ccco2)C(=O)N2CCc3c([nH]c4ccc(Cl)cc34)[C@]12C	TGFb inhibitor inconclusive
COc1ccc(C(C)=NOC(=O)c2c(-c3ccccc3Cl)noc2C)cc1CN1CCOCC1	IL-1B inflam inh inconclusive (no result: ATXN2 expr inh)
CCOC(=O)c1ccc(N2C(=O)c3n[nH]c(-c4ccco4)c3C2c2ccccc2OC)cc1 (centres undefined)	TGFb inhibitor inconclusive, ATXN2 expr inh inconclusive, HepG2 tox 5.01µM, ATXN viability inconclusive (no result: IL-1B inflam inh)
NS(=O)(=O)c1ccc(CCNc2nc3c(-c4cccc(F)c4)nnn3c3ccc(Cl)cc23)cc1	TGFb inhibitor inconclusive, HepG2 tox 8.91µM (no result: IL-1B inflam inh)
Cc1ccc2oc(=O)c3cc(C(=O)Nc4cccc(C#N)c4)sc3c2c1	none (no result: IL-1B inflam inh)
NCCc1nc2cccnc2n1-c1ccccc1	none (no result: IL-1B inflam inh)
COc1ccc(N/C(=C/[N+](=O)[O-])SC)cc1	IL-1B inflam inh -57
Cc1cccc(CCNc2ncnc3onc(-c4ccc(Cl)cc4)c23)c1	none (no result: IL-1B inflam inh)
CN(C)C(=O)CCc1ccc2c3c([nH]c2c1)[C@]1(CCc2ccccc2)[C@@H](C(=O)N2CCCCC2)C[C@H](CC(=O)NCc2cccc(C(F)(F)F)c2)C(=O)N1CC3	TGFb inhibitor inconclusive, IL-1B inflam inh -71.0
CC(CN1CCc2nnc(CNC(=O)c3cccc(F)c3)n2CC1)c1ccccc1 (centres undefined)	none (no result: TGFb inhibitor, ATXN2 expr inh, HepG2 tox, IL-1B inflam inh)
COc1ccc(CCn2c(N)c(S(=O)(=O)c3cccs3)c3nc4ccccc4nc32)cc1OC	IL-1B inflam inh -55
CC(=O)N1CCCc2ccc(NC(=O)c3ccc(C(F)(F)F)cc3)cc21	none (no result: ATXN2 expr inh, IL-1B inflam inh, ATXN viability)
CCCCn1c(/C=N/Nc2nc3ccccc3[nH]2)nc2ccccc21	TGFb inhibitor 11µM, ATXN2 expr inh inconclusive, ATXN viability inconclusive
Cc1cccc(/C=N/NC(=O)c2c(-c3ccccc3)noc2C)c1O	TGFb inhibitor inconclusive, ATXN2 expr inh 3.5µM
CC(=O)Nc1ccc(NC(=O)COC(=O)c2ccc([N+](=O)[O-])o2)cc1	none
CCOC(=O)c1ccc(S(=O)(=O)NCCNCc2ccccc2)cc1	IL-1B inflam inh -76.0
COc1ccccc1/C=N/NC(=O)c1ccccc1Cl	IL-1B inflam inh -67
O=c1c2ccccc2sc2ccc(NCCCN3CCOCC3)cc12	none
